From ChEMBL document CHEMBL5724796, “Tm Shift (DSF) assay results for EUbOPEN Chemogenomics Library” (2024) come the findings set out here.

Holding throughout (details): Compound concentration 20.0 uM
The target of assay [1] is Tyrosine-protein kinase ABL1 (Homo sapiens) (UniProt P00519).
For assay [2], the target named is Bromodomain-containing protein 4 (Homo sapiens) (UniProt O60885).
Assay [3] addresses Cyclin-dependent kinase 2 (Homo sapiens) (UniProt P24941).
Assay [4] addresses Casein kinase I isoform delta (Homo sapiens) (UniProt P48730).
Assay [5] has as its target Glycogen synthase kinase-3 beta (Homo sapiens) (UniProt P49841).
Assay [6] has as its target Mitogen-activated protein kinase 1 (Homo sapiens) (UniProt P28482).
For assay [7], the target named is T1, Aurora kinase A (Homo sapiens) (UniProt O14965).
T1 sequence (whole entry): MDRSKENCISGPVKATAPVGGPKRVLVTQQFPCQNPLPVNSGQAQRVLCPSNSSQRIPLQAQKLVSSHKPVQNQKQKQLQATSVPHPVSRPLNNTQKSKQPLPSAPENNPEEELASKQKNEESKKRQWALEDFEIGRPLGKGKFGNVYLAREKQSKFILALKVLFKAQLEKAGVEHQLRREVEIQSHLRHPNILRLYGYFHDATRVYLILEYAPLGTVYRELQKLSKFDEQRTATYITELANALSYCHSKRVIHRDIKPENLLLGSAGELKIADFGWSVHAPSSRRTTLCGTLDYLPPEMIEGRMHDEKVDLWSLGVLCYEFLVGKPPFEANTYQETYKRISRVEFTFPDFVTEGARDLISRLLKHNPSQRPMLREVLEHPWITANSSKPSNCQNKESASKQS

In assay [8] the target is T2, Transcription intermediary factor 1-alpha (Homo sapiens) (UniProt O15164).
T2 sequence (whole entry): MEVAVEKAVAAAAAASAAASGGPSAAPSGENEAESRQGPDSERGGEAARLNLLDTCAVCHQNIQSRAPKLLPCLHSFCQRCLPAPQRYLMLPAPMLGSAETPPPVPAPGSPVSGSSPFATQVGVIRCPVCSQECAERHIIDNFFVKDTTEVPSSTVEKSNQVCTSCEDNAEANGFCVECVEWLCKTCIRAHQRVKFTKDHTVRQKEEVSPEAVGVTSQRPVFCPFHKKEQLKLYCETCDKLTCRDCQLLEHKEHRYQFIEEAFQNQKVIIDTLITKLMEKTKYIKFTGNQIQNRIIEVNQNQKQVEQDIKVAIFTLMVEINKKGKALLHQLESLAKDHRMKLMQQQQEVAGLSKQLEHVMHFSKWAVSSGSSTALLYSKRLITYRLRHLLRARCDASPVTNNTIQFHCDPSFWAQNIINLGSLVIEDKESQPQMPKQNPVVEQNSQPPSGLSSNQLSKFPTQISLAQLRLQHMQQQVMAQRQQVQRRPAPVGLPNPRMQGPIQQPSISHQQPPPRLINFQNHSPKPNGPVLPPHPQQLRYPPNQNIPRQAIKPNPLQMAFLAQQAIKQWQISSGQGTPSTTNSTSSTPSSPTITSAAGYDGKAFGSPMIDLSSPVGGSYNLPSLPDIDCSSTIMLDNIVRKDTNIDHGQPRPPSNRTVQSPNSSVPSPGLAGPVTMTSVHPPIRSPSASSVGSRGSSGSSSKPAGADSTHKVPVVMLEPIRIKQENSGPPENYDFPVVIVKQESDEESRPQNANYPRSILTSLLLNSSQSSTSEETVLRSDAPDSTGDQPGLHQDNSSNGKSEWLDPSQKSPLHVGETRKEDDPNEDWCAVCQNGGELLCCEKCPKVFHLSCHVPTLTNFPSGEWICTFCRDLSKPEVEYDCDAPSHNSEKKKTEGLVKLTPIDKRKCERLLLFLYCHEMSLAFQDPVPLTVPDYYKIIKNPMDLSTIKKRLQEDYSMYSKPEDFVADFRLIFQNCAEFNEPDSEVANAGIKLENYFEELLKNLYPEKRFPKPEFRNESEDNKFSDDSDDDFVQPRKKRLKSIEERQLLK

Sequence of Mitogen-activated protein kinase 1 (Homo sapiens) (P28482 whole entry): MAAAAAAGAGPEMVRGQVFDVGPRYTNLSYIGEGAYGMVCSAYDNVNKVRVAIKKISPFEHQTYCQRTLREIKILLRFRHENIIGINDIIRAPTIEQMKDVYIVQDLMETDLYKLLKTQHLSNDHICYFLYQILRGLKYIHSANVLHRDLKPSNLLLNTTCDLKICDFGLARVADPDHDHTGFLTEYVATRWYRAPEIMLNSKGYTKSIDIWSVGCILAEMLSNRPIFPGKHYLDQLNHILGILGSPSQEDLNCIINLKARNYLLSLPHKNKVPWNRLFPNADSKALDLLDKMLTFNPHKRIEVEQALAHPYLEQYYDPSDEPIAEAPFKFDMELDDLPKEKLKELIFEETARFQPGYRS
Sequence of Casein kinase I isoform delta (Homo sapiens) (P48730 whole entry, looked up, canonical isoform): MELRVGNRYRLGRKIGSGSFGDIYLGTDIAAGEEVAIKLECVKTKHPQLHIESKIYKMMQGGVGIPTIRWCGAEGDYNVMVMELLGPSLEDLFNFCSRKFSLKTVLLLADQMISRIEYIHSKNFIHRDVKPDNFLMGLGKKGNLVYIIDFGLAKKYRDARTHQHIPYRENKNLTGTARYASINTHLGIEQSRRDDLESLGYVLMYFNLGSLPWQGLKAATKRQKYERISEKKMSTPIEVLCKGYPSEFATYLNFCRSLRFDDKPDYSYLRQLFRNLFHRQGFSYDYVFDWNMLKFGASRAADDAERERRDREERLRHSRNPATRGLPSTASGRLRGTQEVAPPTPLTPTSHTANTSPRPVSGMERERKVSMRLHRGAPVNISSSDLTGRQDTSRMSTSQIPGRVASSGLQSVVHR
Sequence of Glycogen synthase kinase-3 beta (Homo sapiens) (P49841 whole entry, looked up): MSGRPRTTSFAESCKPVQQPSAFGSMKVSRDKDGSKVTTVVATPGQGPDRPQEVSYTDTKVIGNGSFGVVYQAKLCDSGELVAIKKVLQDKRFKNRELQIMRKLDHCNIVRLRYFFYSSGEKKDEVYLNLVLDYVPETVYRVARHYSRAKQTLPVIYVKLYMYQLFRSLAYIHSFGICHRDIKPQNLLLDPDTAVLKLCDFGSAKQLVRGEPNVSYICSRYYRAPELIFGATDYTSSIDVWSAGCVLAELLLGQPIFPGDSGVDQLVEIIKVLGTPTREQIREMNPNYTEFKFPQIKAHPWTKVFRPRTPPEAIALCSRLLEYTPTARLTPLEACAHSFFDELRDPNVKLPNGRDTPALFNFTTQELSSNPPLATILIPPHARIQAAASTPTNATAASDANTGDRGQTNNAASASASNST
Sequence of Tyrosine-protein kinase ABL1 (Homo sapiens) (P00519 whole entry): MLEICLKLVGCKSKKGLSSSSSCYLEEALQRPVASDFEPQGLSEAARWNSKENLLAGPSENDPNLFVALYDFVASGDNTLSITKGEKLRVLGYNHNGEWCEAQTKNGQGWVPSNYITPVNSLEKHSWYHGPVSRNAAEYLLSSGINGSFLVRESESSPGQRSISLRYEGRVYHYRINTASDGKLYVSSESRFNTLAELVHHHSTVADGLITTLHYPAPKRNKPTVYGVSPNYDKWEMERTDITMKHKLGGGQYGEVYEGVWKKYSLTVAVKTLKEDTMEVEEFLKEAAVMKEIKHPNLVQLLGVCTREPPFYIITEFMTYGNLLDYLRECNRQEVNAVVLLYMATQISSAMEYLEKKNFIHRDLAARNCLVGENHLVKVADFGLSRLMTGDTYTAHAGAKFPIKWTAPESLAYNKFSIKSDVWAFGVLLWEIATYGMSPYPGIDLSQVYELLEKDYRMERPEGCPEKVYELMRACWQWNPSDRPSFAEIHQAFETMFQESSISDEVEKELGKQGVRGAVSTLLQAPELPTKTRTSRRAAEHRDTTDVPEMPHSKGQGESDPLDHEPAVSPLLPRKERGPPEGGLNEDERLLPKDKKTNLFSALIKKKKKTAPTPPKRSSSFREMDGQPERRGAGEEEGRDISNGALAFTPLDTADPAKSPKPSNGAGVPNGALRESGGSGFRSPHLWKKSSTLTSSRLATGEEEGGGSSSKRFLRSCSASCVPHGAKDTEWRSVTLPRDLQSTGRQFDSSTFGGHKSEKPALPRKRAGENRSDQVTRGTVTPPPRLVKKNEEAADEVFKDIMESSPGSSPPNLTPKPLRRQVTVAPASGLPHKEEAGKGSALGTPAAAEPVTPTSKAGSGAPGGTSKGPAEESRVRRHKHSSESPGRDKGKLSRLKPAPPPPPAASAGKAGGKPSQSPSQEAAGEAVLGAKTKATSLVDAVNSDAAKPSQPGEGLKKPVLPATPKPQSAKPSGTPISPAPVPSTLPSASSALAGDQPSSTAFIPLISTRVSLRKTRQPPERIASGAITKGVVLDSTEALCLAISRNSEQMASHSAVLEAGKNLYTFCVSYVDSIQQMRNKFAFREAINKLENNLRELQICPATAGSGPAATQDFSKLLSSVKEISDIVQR

In the case of `COC(=O)C1=C(C(=O)OC)[C@@]2([C@@H](Cc3ccc(C)cc3)Nc3ccccc3)C=C[C@@H]1O2`, the thermal shift (ΔTm) was 0.44 °C in assay [1]; -0.64 °C in assay [2]; 0.54 °C in assay [3]; -0.66 °C in assay [4]; -1.68 °C in assay [5]; -0.27 °C in assay [6]. For the same compound, the figures for the shift in melting temperature (ΔTm) in assay [7] and in assay [8] were -2.34 °C and 1.28 °C, respectively.

As for `CN(CCCCCCNc1ccnc2cc(Cl)ccc12)CCCCCCNc1ccnc2cc(Cl)ccc12`, the ΔTm in assay [1] is -1.1 °C; in assay [2], 2.96 °C; in assay [3], 0.27 °C; in assay [4], -0.85 °C; in assay [5] it was -0.7 °C; in assay [6], -0.51 °C. Moreover, the values for the thermal shift (ΔTm) in assay [7] and in assay [8] were -1.69 °C and 0.54 °C, respectively.

In the case of `CN1C(=O)c2c(nn(Cc3ccc(-c4cccc(F)n4)cc3)c2Nc2ccccc2)N2C1=N[C@@H]1CCC[C@@H]12`, the ΔTm is 0.2 °C in assay [1]; 0.64 °C in assay [2]; -0.42 °C in assay [3]; -0.09 °C in assay [4]; 2.76 °C in assay [5]; 0.5 °C in assay [6]. Besides, the ΔTm in assay [7] is -0.82 °C; in assay [8], 0.46 °C.

For `CC(C)NCC(O)COC(Cn1c2ccccc2c2ccccc21)Cn1c2ccccc2c2ccccc21` (stereo not drawn), the ΔTm in assay [1] was 0.25 °C; in assay [2] it was 0 °C; in assay [3] it was -0.87 °C; in assay [4], -0.3 °C; in assay [5] it was -5.02 °C; in assay [6], -15 °C. In addition, the ΔTm in assay [7] is -0.78 °C; in assay [8], -3.49 °C.

For `CS(=O)(=O)N1CCN(C(=O)c2cnc3ccc(Cl)cc3c2-c2ccc(C3(C#N)CC3)cc2)CC1`, the ΔTm was 0.55 °C in assay [1]; -2.94 °C in assay [2]; 0.81 °C in assay [3]; 0.96 °C in assay [4]; 4.93 °C in assay [5]; 0.97 °C in assay [6]. The ΔTm was -2.24 °C in assay [7] and -1.2 °C in assay [8].

Take `Cn1ncnc1[C@H]1C2=c3c(cc(F)cc3=N[C@@H]1c1ccc(F)cc1)C(=O)NN2`: the ΔTm in assay [1] is 0.89 °C; in assay [2] it was 0.71 °C; in assay [3], 0.22 °C; in assay [4], -0.5 °C; in assay [5], 0.19 °C; in assay [6] it was 0.14 °C. For the same compound, the ΔTm in assay [7] was -1.59 °C; in assay [8], 0.57 °C.

With `NC(=S)c1cccc(-c2cn(C3CCN(S(=O)(=O)C(F)(F)F)CC3)c3cc(CNC(=O)C4CNC4)ccc23)c1`, the shift in melting temperature (ΔTm) was 0.61 °C in assay [1]; -0.14 °C in assay [2]; 1.5 °C in assay [3]; -0.09 °C in assay [4]; -0.8 °C in assay [5]; 0.28 °C in assay [6]. The values for the ΔTm in assay [7] and in assay [8] were -1.57 °C and 0 °C, respectively.

With `CC(=O)N1CCN([C@H]2CCC[C@@H](NC(=O)c3cc4c(F)ccc(C)c4[nH]3)C2)CC1`, the thermal shift (ΔTm) was 0.05 °C in assay [1]; -1.42 °C in assay [2]; 0.08 °C in assay [3]; 0.26 °C in assay [4]; -1.37 °C in assay [5]; 0.01 °C in assay [6]. The results for the thermal shift (ΔTm) in assay [7] and in assay [8] were -0.09 °C and -1.38 °C, respectively.

Turning to `CC(C)(OCc1cc(-c2cccc(OC3CC3)c2)n(-c2ccccc2Cl)n1)C(=O)O`, the shift in melting temperature (ΔTm) in assay [1] was 0.39 °C; in assay [2], -3.91 °C; in assay [3] it was -0.19 °C; in assay [4], 0.08 °C; in assay [5], 0.42 °C; in assay [6], 0.09 °C. Besides, the results for the thermal shift (ΔTm) in assay [7] and in assay [8] were -2.34 °C and -0.77 °C, respectively.

Consider `Nc1ccccc1NC(=O)c1ccc(CNc2nccc(-c3cccnc3)n2)cc1`, for which the ΔTm in assay [1] was 1.28 °C; in assay [2], -1.59 °C; in assay [3] it was 0.7 °C; in assay [4], 2.88 °C; in assay [5], 0.76 °C; in assay [6] it was 0.18 °C. In addition, the ΔTm was 5.93 °C in assay [7] and -0.03 °C in assay [8].

Take `CC(C)c1ccc(-c2cc(=O)c3ccccc3o2)cc1`: the ΔTm in assay [1] is 1.37 °C; in assay [2], -0.23 °C; in assay [3] it was -0.03 °C; in assay [4], 0.58 °C; in assay [5], 0 °C; in assay [6], 0.37 °C. Besides, the figures for the ΔTm in assay [7] and in assay [8] were -1.77 °C and -0.62 °C, respectively.

The ΔTm is the shift of the melting midpoint relative to a reference.
